This is a sample that favours compounds with a hit; in the whole collection about 12% have one here.
JMJD2A Tudor inh – qHTS Assay for Inhibitors of JMJD2A-Tudor Domain; Lysine-specific demethylase 4A (Homo sapiens), O75164; AlphaScreen JMJD2A-Tudor / H3K4me3 peptide binding; Potency, µM (series often up to 114 µM), for the others: at the top dose activity change, negative = inhibition, hits mostly inhibitors; hit rate 4.4% among 390,000; note: % is set by controls: 0 for no effect and ±100 for the full control effect; nearly all actives have a fitted effect of over 50% in size
BAZ2B block – qHTS Assay for Inhibitors of BAZ2B. Potency, µM (highest dose often 114 µM), without a hit: top-dose activity change, negative = inhibition, most hits filed as inhibitors. hit rate 4.4% among 360,000. Bromodomain adjacent to zinc finger domain protein 2B (Homo sapiens), Q9UIF8. AlphaScreen BAZ2B-H3K14Ac peptide displacement; note: % is set by controls: 0 for no effect and ±100 for the full control effect; nearly all actives have a fitted effect of over 60% in size
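AlphaScreen displacement: compounds (up to 110uM) incubated 30 min at room temperature with a preformed 50 nM BAZ2B/50 nM biotinylated H3K14Ac peptide complex in PBS pH 7.4 with Tween-20. Donor and acceptor beads at 10 ug/mL final added, 20 min light-protected before reading.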
G9a block – qHTS Assay for Inhibitors of Histone Lysine Methyltransferase G9a | Histone-lysine N-methyltransferase EHMT2 (Homo sapiens), Q96KQ7 | hit rate 8.8% among 350,000 | G9a H3K9 monomethylation, AlphaScreen, 2 h | Potency, µM (doses to about 102 µM), for the others: top-dose activity, negative = inhibition, actives largely listed as inhibitors; note: % is set by controls: 0 for no effect and ±100 for the full control effect; nearly all actives have a fitted effect of over 75% in size
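AlphaScreen read-out: biotin-H3K9 peptide (500 nM) methylation by 20 nM enzyme with 20 uM SAM, 2 h at room temperature after 15 min compound preincubation; anti-monomethyl H3K9 antibody plus donor/acceptor beads, 10 min dark.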
Sfp PPTase inh – qHTS Assay for Inhibitors of Bacillus subtilis Sfp phosphopantetheinyl transferase (PPTase); Potency, µM, for the others: largest response in the series, negative = inhibition, usual class: inhibitors; Biochemical Sfp PPTase activity, qHTS; hit rate 3.5% among 310,000; 4'-phosphopantetheinyl transferase ffp (Bacillus subtilis), Q9F4F7;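 note: the enzyme is Sfp with the accession as filed and its product quenches rhodamine fluorescence; 0% = enzyme reaction without inhibitor and -100% = no enzyme wells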
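Fluorescence-quenching assay with 15 nM Sfp, 5 uM rhodamine-CoA and 12.5 uM BHQ-2-labelled ybbR peptide in pH 7.6 Hepes/MgCl2 buffer. Enzyme was pre-incubated with compound for 15 min at room temperature. Rate was taken from the 30-min fluorescence change (525/598 nm).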
PLK1 PBD inh – qHTS for Inhibitors of PLK1-PDB (polo-like kinase 1 - polo-box domain): Primary Screen. Serine/threonine-protein kinase PLK1 (Homo sapiens), P53350. Plk1 PBD binding of FITC phosphopeptide, fluorescence polarization. Potency, µM, without a hit: max response, negative = inhibition, usual class: inhibitors. hit rate 2.8% among 360,000. AID 720504, 2013; note: series mostly up to about 57 µM; % is set by controls: 0 for no effect and ±100 for the full control effect; nearly all actives have a fitted effect of over 65% in size
HP1b binding inh – HTS for Inhibitors of HP1-beta Chromodomain Interactions with Methylated Histone Tails | hit rate 0.56% among 390,000 | Potency, µM (top dose mostly 114 µM), inactives show at the highest dose activity change, negative = inhibition, hits mostly inhibitors | AlphaScreen HP1-beta / biotin-H3K9me3 peptide binding | AID 540317, 2011 | Chromobox protein homolog 1 (Homo sapiens), P83916; note: nearly all actives have a fitted effect of over 70% in size
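HP1-beta protein (50 nM final) preincubated 30 min at room temperature with biotinylated H3(1-18)K9me3 peptide (50 nM) in PBS pH 7.4, 0.01% Tween-20, then compound added for 30 min. AlphaScreen streptavidin donor/nickel chelate acceptor beads (10 ug/mL final), 30 min dark, luminescence read.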
* hit, by the source's call; ? = inconclusive; / = no result given; [ ] = dose if it differs, or a comment. Calls come from the whole dose curve; as a rule, active = well fitted curve in the direction sought with a large enough effect; inconclusive = small, poorly fitted or top-dose-only effect, or another doubt; inactive = no such curve, though single readings can be large; an effect the other way counts as inactive or inconclusive. Potency is the fitted concentration of half-maximal effect.

SMILES | JMJD2A Tudor inh | BAZ2B block | G9a block | Sfp PPTase inh | PLK1 PBD inh | HP1b binding inh
COC(=O)c1cccc(OCC(O)Cn2cnc3cc(C)c(C)cc32)c1 (stereo unspecified) | -15% | -22% | 11% | 89µM* | -5% | 25%
Nc1cccnc1Oc1ccccc1F | -10% | -5% | 9% | -9% | -14% | 1%
CCCCC/C=C\C/C=C\C/C=C\CCCCCCC(=O)NCC(=O)O | / | / | / | 2% | / | /
COC(=O)N1CCC2(CCN(Cc3cc(C(F)(F)F)cc(C(F)(F)F)c3)CC2)CC1 | / | / | -2%[12.7 µM] | 9% | / | /
CCOc1ccc(-n2c(SC(C)C(=O)OC)nc3c([nH]c4ccccc43)c2=O)cc1 (stereo unspecified) | -19% | 3% | -2%[59 µM] | / | / | 26%[57 µM]
CCOC(=O)c1cnc2c(OC)cccc2c1N1CCN(c2ccccc2OC)CC1 | ? | ? | ? | 79µM* | -2% | -24%
N=C1CCCC1C(=S)SCCC(N)=O (stereo unspecified) | / | / | / | / | 0% | /
COC(=O)c1sc(-c2ccc(Cl)cc2)cc1NC(=O)COCC(=O)O | -20% | ? | 56µM* | 3% | -10% | 23%
CCN(CC)CCOC(=O)c1ccc(NC(=O)c2cc3c(s2)-c2ccccc2OC3)cc1 | -19% | -5% | 16%[59 µM] | / | / | 49%
O=Nc1c(O)n(Cc2ccccc2)c2ccccc12 | -20%[11.4 µM] | -21% | -2% | 9% | -11% | 5%
Cc1ccc(C(=O)N/C(=C/c2ccco2)C(=O)N2CCCCCC2)cc1 | -31% | -8% | 71µM* | -5% | -9% | -20%
Cn1c(=O)cc(SCC(=O)NCCCN2CCOCC2)c2ccccc21 | -11% | 9% | -45% | 11% | -10% | 42%
O=C(Nc1ncccc1O)c1ccc2c(c1)OCO2 | 18µM* | ? | ? | / | 1% | 12%
COCCNC(=O)COc1ccc(OCCNC[C@H](O)COc2ccccc2)cc1 | / | / | 29%[59 µM] | 14% | / | /
CC1(C)CC(=O)C2=C(C1)OC(N)=C(C#N)C2C1CC=CCC1 (stereo unspecified) | -13% | 11% | -1%[59 µM] | 8% | -8% | 26%
O=C(O)c1cccc(S(=O)(=O)Nc2ccc3oc(=O)sc3c2)c1 | -21% | -11% | ? | 11µM* | ? | 46%
Cc1cccc(/C=C/C(=O)c2ccc([N+](=O)[O-])o2)c1 | -32% | ? | -17%[2.33 µM] | / | ? | 17%
CC1(C)CC(CCNC(=O)CCl)(c2ccccc2)CCO1 (stereo unspecified) | -8% | 0% | 19%[12.7 µM] | 7% | -10% | 25%
Cc1ccccc1CN1CCc2nc(Nc3ccc4c(c3)OCCO4)ncc2C1 | 35µM* | 22µM* | ? | / | / | -11%
CCCOc1ccc(N2C(=O)CC(N3CCN(CCN=CC4=C(O)CC(C)(C)CC4=O)CC3)C2=O)cc1 (stereo unspecified) | 3% | 0% | / | 28% | -1% | 42%
COc1ccc(COc2cc(-c3cccc(OC)c3)nc3ccc(NC(C)=O)cc23)cc1 | ? | -9% | 1%[59 µM] | ? | -14% | 16%
COc1ccc(-n2c(C)cc(C(=O)Cn3nc(C(=O)O)c4ccccc4c3=O)c2C)cc1 | -25% | -28% | ? | -10% | -12% | -21%
CN(Cc1ccc(Cl)c(Cl)c1)C(C(=O)NCc1ccccc1)c1ccco1 (stereo unspecified) | / | / | / | / | -5% | /
CCn1c2ccccc2c2cc(N)ccc21 | ? | -32% | 5.6µM* | -22% | -17% | ?
CCc1c(C)sc(NC(=O)c2cc(-c3cc(OC)ccc3OC)on2)c1C#N | -17% | -23% | -29% | 23% | -2% | 24%
SMILES | JMJD2A Tudor inh | BAZ2B block | G9a block | Sfp PPTase inh | PLK1 PBD inh | HP1b binding inh
COc1cc(Nc2cc(C)nc3ncnn23)cc(OC)c1 | -12% | 12% | ? | -5% | 3% | 36%
COC(=O)CSC1=C(C#N)C(=O)NC2(CCCCC2)S1 | ? | -36% | ? | 25µM* | -9% | ?
NC(=O)CC[C@@H]1NC(=O)[C@@H]2CCCN2C(=O)c2cc([N+](=O)[O-])cc(I)c2NCCC[C@@H](C(N)=O)NC1=O | -18% | -11% | 45µM* | 5% | -5% | 54%
CCOC(=O)c1ccc(NC(=O)N2CCN(c3ccccc3OC)CC2)cc1 | 79µM* | -28% | 0% | -1% | -16% | -6%
O=C1C2CCCN2C(c2cccc(Br)c2)N1c1ccc(F)cc1 (stereo unspecified) | -6% | 9% | 71µM* | -21% | -11% | 39%
CN1c2ccsc2C(O)=C(C(=S)Nc2ccc(F)c(Cl)c2)S1(=O)=O | -32% | ? | 18µM* | 50µM* | ? | -29%
Cc1sc2ncnc(SCC(=O)NCC(C)C)c2c1C | -9% | 2% | -26%[59 µM] | 10% | -9% | 47%
COc1ccccc1NC(=O)c1c(NC(=O)c2cccs2)sc2c1CCC(C(C)(C)C)C2 (stereo unspecified) | -15% | 4% | -33%[59 µM] | / | / | 47%
N#CCCN(Cc1cccnc1)C(=S)NC(=O)c1ccccc1 | ? | / | / | / | -2% | 4%
O=C(c1cc2ccccc2o1)N1CCN(c2ccccn2)CC1 | 3% | ? | 1% | -2% | 1% | ?
CCOC(=O)c1c(NC(=O)CSc2ncn[nH]2)sc(C(C)=O)c1C | -12% | 56µM* | 19% | 18% | -6% | 36%
O=C(CCN1C(=O)c2ccccc2C1=O)Oc1ccc2ccccc2c1 | 6% | 10% | 63%[12.7 µM] | -4% | -11% | 45%
COc1ccc(NC(=O)N2c3ccc(OC)cc3C(C)=CC2(C)C)cc1 | 56µM* | 45µM* | 50µM* | 20µM* | -12% | -22%
O=C(C1CCN(Cc2ccc(OCc3ccccc3)cc2)CC1)N1CCCC1 | 1.6µM* | 79µM* | 14µM* | ? | -2% | ?
Cc1cc(C)c2[nH]c(=O)c(CN(CC3CCCO3)C(=S)NCc3ccco3)cc2c1 (stereo unspecified) | -11% | 15% | 22%[59 µM] | -5% | -12% | 10%
COc1cc(OC)cc(C2=Nn3c(nnc3-c3cccc(OC)c3)SC2)c1 | -23% | / | / | -3% | / | /
CC1CCN(C(c2ccc(N(C)C)cc2)c2nnnn2Cc2ccccc2)CC1 (stereo unspecified) | 50µM* | 18µM* | 16µM* | 10% | -3% | ?

Source: PubChem (National Center for Advancing Translational Sciences (NCATS))
